{
  "source": "PubChem BioAssay AID1347156",
  "about": "(National Center for Advancing Translational Sciences (NCATS), 2019)",
  "note": "Inconclusive results are not listed. The source made the active and inactive calls. Calls follow the shape of the dose curve; as a rule, active = well fitted cell-killing curve with a large enough effect; inconclusive = small, poorly fitted or top-dose-only effect; inactive = flat fitted curve, though single readings scatter. % is scaled to controls: 0 for no effect and ±100 for the full control effect; potency is read from the fitted curve at half-maximal effect.",
  "data": [
    {"assay": "DAPI mCherry counterscreen qHTS for Zika virus inhibitors; also: nearly all actives have a fitted effect of over 55% in size", "conditions": "Vero cells, DAPI nuclear count cytotoxicity, imaging 48-72 h, infected with Zika reporter virus, MOI 1; series mostly up to 32.6 µM; activity change, negative = cell loss: at the top concentration", "from_the_text": "Assay Submitters (PI): Avindra Nath, Ph.D., National Institute of Neurological Disorders and Stroke (NINDS), Bethesda, MD Radhakrishnan Padmanabhan, Ph.D., Georgetown University (GU), Washington D.C. Zika Virus causes congenital defects, including microcephaly and is associated with Guillain-Barre syndrome, eningoencephalitis and myelitis in infected adult. […] Using a target-based approach, we hope to establish a screening paradigm to uncover novel, cell-active NS2B-NS3 protease (Zika Virus) specific inhibitors from NCATS' collection of small molecules using qHTS. […] Four assay panel was created to identify potential Zika Virus inhibitors. Namely, (1) GU unlinked NS2B-NS3 AMC tagged protease qHTS, (2) GU unlinked NS2B-NS3 Rhodamine tagged protease qHTS, (3) NINDS linked NS2B-NS3 AMC tagged protease qHTS, (4) NINDS linked NS2B-NS3 Rhodamine tagged protease qHTS. Active compounds were re-acquired and re-screened to confirm inhibition. Inhibitors were further screened against various confirmatory and counterscreens in dose response format. […] A DAPI (mCherry counterscreen) which determine Vero cell cytotoxicity was used to exclude false positive compounds. […] Early Translation Branch (ETB) National Center for Advancing Translational Sciences (NCATS), Rockville, MD National Institute of Health (NIH), Bethesda, Maryland\n384 well ZIKV-mCherry & mCherry DAPI counterscreen: We have developed a new orthogonal imaging assay in 384-well plate format, which uses recombinant virus ZIKV-mCherry in Vero cells. Briefly, 30 microL of Vero cells derived from a green monkey cell line, were dispensed by Multidrop Dispenser into a clear solid bottom black 384 well plate (ultracarrier, Perkin Elmer LifeSciences) at a concentration of 5,000 cells per well. The plate was incubated overnight in a CO2 incubator at 37 degrees C. Compounds were delivered as a 126 nL DMSO solution by Kalypsys pintool transfer. Following compound transfer, 10 microL of ZIKV-mCherry was added at an MOI of 1 and incubated in a CO2 incubator for 48-72 hrs at 37 degrees C. After sufficient incubation of infected cells in test plates, 8 microL of 32% PFA was dispensed into assay plates to fix cells and incubated for 20 min at room temperature. Plates were washed 3 times with PBS using BioTek EL406 microplate washer/dispenser. After washing, 30 microL of PBS with 0.01% TX-100 containing Hoechst dye was dispensed into the each well of the plates for nuclear staining. 384-well plates were imaged on an automated, widefield high content imager (INCell 2200, GE Healthcare) using a 10x/0.45 NA lens and standard DAPI (nuclear stain) and mCherry (cy5) excitation and emission filters. The TIFFs were quantitated using the canned Multi Target Analysis protocol (GE Investigator Workstation software v3.7.2). Briefly, nuclei from the DAPI channel were identified using top hat segmentation and a sensitivity setting of 96 and minimum size area of 35 microm2. A recombinant Zika viral infection was monitored in the Cy5 channel (cells) using a 2 microm collar dilation from the nuclear bitmap. mCherry objects with an average nuclear RFU intensity above 450 (3 stdev above mean negative control wells) were considered \"mcherry positive\" and data was analyzed by percent infection rate.", "values": [
      {"smiles": "Cc1cc(C(C#N)c2ccc(Cl)cc2)c(Cl)cc1NC(=O)c1cc(I)cc(I)c1O", "note": "(stereo not given)", "Potency": "8.91 µM (active)"},
      {"smiles": "COc1ccc(Cl)c(Nc2nc3ccccc3nc2NS(=O)(=O)c2cccc(NC(=O)C(C)(C)N)c2)c1", "Potency": "22.4 µM (active)"},
      {"smiles": "O=C(O)CCc1ccc(-c2ccc(Cl)cc2)n1-c1cccc(C(F)(F)F)c1", "Potency": "25.1 µM (active)"},
      {"smiles": "N#C/C(=C\\c1ccc(-c2ccc(Cl)c(C(=O)O)c2)o1)c1nc2ccccc2[nH]1", "activity change, negative = cell loss": "-14.4% (inactive)"},
      {"smiles": "O=C(Nc1ccc(S(=O)(=O)N2CCOCC2)cc1)c1cc(Cl)ccc1NS(=O)(=O)c1ccc(Cl)s1", "Potency": "15.8 µM (active)"},
      {"smiles": "O=C(NCc1ccccc1Cl)c1ccc2c(O)c(S(=O)(=O)c3ccccc3)c(=O)[nH]c2c1", "activity change, negative = cell loss": "-8.67% (inactive)"},
      {"smiles": "N#CC(c1ccc(Cl)cc1)c1c(Cl)cc(-n2ncc(=O)[nH]c2=O)cc1Cl", "note": "(stereo not given)", "Potency": "25.1 µM (active)"},
      {"smiles": "CC1CCN(C(c2ccc(F)cc2)c2ccc(C(C)C(=O)O)cc2-c2ccc(C(F)(F)F)cc2)CC1", "note": "(stereo not given)", "Potency": "8.91 µM (active)"},
      {"smiles": "CC(C)=CCCC1(C)C=Cc2c(O)c3c(c(CC=C(C)C)c2O1)OC12C(=CCCC1C(C)(C)O[C@@]2(C/C=C(\\C)C(=O)O)C(=O)O)C3=O", "note": "(stereo not given in full)", "Potency": "15.8 µM (active)"},
      {"smiles": "O=C(O)c1ccc(CCCc2ccc(OCCc3ccc(F)cc3)cc2)o1", "Potency": "31.6 µM (active)"},
      {"smiles": "O=C(Nc1ccc(Oc2ccc(Cl)cc2)c(Cl)c1)c1cc(I)cc(I)c1O", "Potency": "10 µM (active)"},
      {"smiles": "COc1cc(C)c(C(=O)OC2C(C)OC(OC3CCC(C)C4C3C=C(C)C3/C(C)=C\\CC/C(C)=C/C5(C)C=C(C(=O)O)C(C)CC56OC(=O)/C(=C(\\O)C34C)C6=O)C(O)C2O)c(OC)c1", "note": "(stereo not given)", "activity change, negative = cell loss": "-11.1% [at 8.16 µM] (inactive)"},
      {"smiles": "Fc1cc(C2=Nn3c(COc4ccc(Cl)cc4Cl)nnc3S/C2=C\\c2ccc(-c3ccc(Cl)cc3)o2)c(Cl)cc1Cl", "activity change, negative = cell loss": "-9.03% (inactive)"},
      {"smiles": "COc1ccc(/C=C(\\C#N)c2nc(-c3cc4c(ccc5ccccc54)oc3=O)cs2)cc1O", "Potency": "1 µM (active)"},
      {"smiles": "COc1ccc(S(=O)(=O)Nc2cc(-c3c(O)ccc4ccccc34)c(O)c3ccccc23)cc1", "Potency": "10 µM (active)"},
      {"smiles": "COc1cc(C2Nc3ccccc3-c3nnc(SCc4ccc(Cl)cc4)nc3O2)ccc1OCC(=O)O", "note": "(stereo not given)", "activity change, negative = cell loss": "-19.4% (inactive)"},
      {"smiles": "O=C1c2c(O)ccc([N+](=O)[O-])c2C(=O)c2c([N+](=O)[O-])ccc(O)c21", "Potency": "39.8 µM (active)"},
      {"smiles": "O=C(O)c1ccccc1Nc1cccc(OCc2ccc3ccccc3n2)c1", "Potency": "31.6 µM (active)"},
      {"smiles": "CC(=O)C(N=Nc1ccc(S(=O)(=O)Nc2ccccn2)cc1)C(=O)Nc1ccc(Cl)cc1", "note": "(stereo not given)", "activity change, negative = cell loss": "-15.2% (inactive)"},
      {"smiles": "Cc1cc(-c2ccc(N=Nc3ccc4c(S(=O)(=O)O)cc(S(=O)(=O)O)c(N)c4c3O)c(C)c2)ccc1N=Nc1ccc2c(S(=O)(=O)O)cc(S(=O)(=O)O)c(N)c2c1O", "activity change, negative = cell loss": "-8.92% (inactive)"},
      {"smiles": "O=C(O)c1c(Sc2ccccc2)c2cc(Cl)ccc2n1Cc1ccc(Cl)cc1", "Potency": "12.6 µM (active)"},
      {"smiles": "CC(=O)Nc1ccc(S(=O)(=O)O)c2cc(S(=O)(=O)O)c(N=Nc3ccc(N=Nc4ccc(S(=O)(=O)O)cc4)c4ccc(S(=O)(=O)O)cc34)c(O)c12", "activity change, negative = cell loss": "-5.95% (inactive)"},
      {"smiles": "O=C(O)C(Cc1cc(I)c(O)c(I)c1)c1ccccc1", "note": "(stereo not given)", "Potency": "4.47 µM (active)"},
      {"smiles": "Nc1c(S(=O)(=O)O)cc(Nc2ccc(Nc3nc(Cl)nc(Nc4ccc(S(=O)(=O)O)cc4)n3)c(S(=O)(=O)O)c2)c2c1C(=O)c1ccccc1C2=O", "activity change, negative = cell loss": "-16.3% (inactive)"},
      {"smiles": "COc1cccc(C(=O)Nc2ccc(C(=O)OCc3cc(=O)n4nc(C5CC5)sc4n3)cc2)c1", "Potency": "5.62 µM (active)"},
      {"smiles": "Cc1cc(S(=O)(=O)Nc2ccc(C(=O)O)cc2)c(C)c(S(=O)(=O)c2ccc(Cl)cc2)c1", "activity change, negative = cell loss": "-10.7% (inactive)"},
      {"smiles": "CC(C)c1ccc2c(c1)c(SC(C)(C)C)c(CC(C)(C)C(=O)O)n2Cc1ccc(Cl)cc1", "Potency": "11.2 µM (active)"},
      {"smiles": "Cc1ccc(NC(=O)c2ccc3c(O)c(S(=O)(=O)c4ccc(Cl)cc4)c(=O)[nH]c3c2)cc1", "activity change, negative = cell loss": "-7.33% (inactive)"},
      {"smiles": "NC(=O)c1ccc2nc(-c3ccc(Oc4ccc(Cl)cc4)cc3)[nH]c2c1", "Potency": "31.6 µM (active)"},
      {"smiles": "CCOC(=O)c1ccc(N2C(=O)c3n[nH]c(-c4cccs4)c3C2c2ccc(Cl)cc2Cl)cc1", "note": "(stereo not given)", "Potency": "11.2 µM (active)"},
      {"smiles": "CCC(C)CCCCC(=O)NC(CCNCS(=O)(=O)O)C(=O)NC(C(=O)NC(CCNCS(=O)(=O)O)C(=O)NC1CCNC(=O)C(C(C)O)NC(=O)C(CCNCS(=O)(=O)O)NC(=O)C(CCNCS(=O)(=O)O)NC(=O)C(CC(C)C)NC(=O)C(CC(C)C)NC(=O)C(CCNCS(=O)(=O)O)NC1=O)C(C)O", "note": "(stereo not given)", "activity change, negative = cell loss": "9.56% (inactive)"},
      {"smiles": "COc1ccc2c(c1)Oc1nc(-c3ccc(C)s3)nc(SCC(=O)Nc3cccc(C(=O)O)c3)c1C2", "activity change, negative = cell loss": "-10.7% (inactive)"},
      {"smiles": "Cc1ccc(-n2[nH]c(C)c(N=Nc3cccc(-c4cccc(C(=O)O)c4)c3O)c2=O)cc1C", "Potency": "14.1 µM (active)"},
      {"smiles": "O=C(O)c1cccc(-c2ccc(-c3cn(C(=O)N4CCCCC4Cc4ccccc4)nn3)cc2)c1", "note": "(stereo not given)", "Potency": "35.5 µM (active)"},
      {"smiles": "O=c1c(O)c(-c2ccc(O)c(O)c2)oc2cc(O)cc(O)c12", "activity change, negative = cell loss": "-12.9% (inactive)"},
      {"smiles": "CC(=O)N1c2ccc(-c3ccc(C(=O)O)cc3)cc2C(Nc2ccc(Cl)cc2)CC1C", "note": "(stereo not given)", "Potency": "1 µM (active)"},
      {"smiles": "Cc1nc(N=Nc2cc(S(=O)(=O)O)c3cc([N+](=O)[O-])cc(S(=O)(=O)O)c3c2)c(COP(=O)(O)O)c(C=O)c1O", "activity change, negative = cell loss": "-14.8% [at 37.3 µM] (inactive)"},
      {"smiles": "COc1c2occc2cc2ccc(=O)oc12", "activity change, negative = cell loss": "-12.1% [at 49.1 µM] (inactive)"},
      {"smiles": "Nc1ncnc2c([C@@H]3N[C@H](CO)[C@@H](O)[C@H]3O)c[nH]c12", "activity change, negative = cell loss": "-3.6% (inactive)"},
      {"smiles": "O=C(O)CSc1nc2ccc(NC(=O)COc3ccc(Cl)cc3)cc2s1", "activity change, negative = cell loss": "-7.1% (inactive)"}
    ]}
  ]
}
